# This is a sample that favours compounds with a hit; in the whole collection about 12% have one here.
# Ins promoter up – insulin promoter activators in MIN6 cells, imaging, high-content screening, mouse beta cells; AID 1625, 2009; z-score at 5 µM; hit rate 0.3% among 190,000; MIN6 insulin promoter-GFP reporter; hits give high values;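 active means z-score above 3 at 5 µM with at least 500 cells counted in the well; inconclusive means wells under 500 cells, flagged as cytotoxic or low count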
# Lmaj promast – Leishmania major promastigote growth inhibition, primary screen; Leishmania major promastigotes, resazurin fluorescence viability; inhibition, % at 10 µM; hit rate 9% among 200,000; in the data active means inhibition above about 50%;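 further: promastigotes grown with compound for 44 hours at 28 °C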
# Insulin prom inh – inhibitors of insulin promoter-driven GFP, primary screen, imaging, TRM-6 cells (human fetal islet line), eGFP reporter, cell count; reporter expression induced with tamoxifen; inhibition, % at 2 µM; hit rate 0.9% among 130,000; AID 1273, 2008;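 active means inhibition above the mean plus 3 SD, with well images judged a real hit on visual review, cut at about 60% in these data, passing the limit was not always enough; inconclusive means inhibition over the cutoff but images rejected on review; inactive means inhibition not above the cutoff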
# KCC2 mod – KCC2 cotransporter modulators, thallium flux, primary screen, cell-based, HEK293 KCC2, FluoZin-2 fluorescence, MLSMR; KCC2 cells, thallium flux FluoZin-2 fluorescence; B-score of Tl+ flux slope (higher = more flux/activation; lower = inhibition) at 10 µM; hit rate 2.2% among 190,000;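 active means thallium flux slope and its plate-corrected score both differing from the plate sample mean at a set confidence after two filtering rounds, in either direction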;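 further: slope of fluorescence scaled to starting intensity during 10 to 20 s after thallium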
# Target sequence (Q9H2X9 whole entry, looked up): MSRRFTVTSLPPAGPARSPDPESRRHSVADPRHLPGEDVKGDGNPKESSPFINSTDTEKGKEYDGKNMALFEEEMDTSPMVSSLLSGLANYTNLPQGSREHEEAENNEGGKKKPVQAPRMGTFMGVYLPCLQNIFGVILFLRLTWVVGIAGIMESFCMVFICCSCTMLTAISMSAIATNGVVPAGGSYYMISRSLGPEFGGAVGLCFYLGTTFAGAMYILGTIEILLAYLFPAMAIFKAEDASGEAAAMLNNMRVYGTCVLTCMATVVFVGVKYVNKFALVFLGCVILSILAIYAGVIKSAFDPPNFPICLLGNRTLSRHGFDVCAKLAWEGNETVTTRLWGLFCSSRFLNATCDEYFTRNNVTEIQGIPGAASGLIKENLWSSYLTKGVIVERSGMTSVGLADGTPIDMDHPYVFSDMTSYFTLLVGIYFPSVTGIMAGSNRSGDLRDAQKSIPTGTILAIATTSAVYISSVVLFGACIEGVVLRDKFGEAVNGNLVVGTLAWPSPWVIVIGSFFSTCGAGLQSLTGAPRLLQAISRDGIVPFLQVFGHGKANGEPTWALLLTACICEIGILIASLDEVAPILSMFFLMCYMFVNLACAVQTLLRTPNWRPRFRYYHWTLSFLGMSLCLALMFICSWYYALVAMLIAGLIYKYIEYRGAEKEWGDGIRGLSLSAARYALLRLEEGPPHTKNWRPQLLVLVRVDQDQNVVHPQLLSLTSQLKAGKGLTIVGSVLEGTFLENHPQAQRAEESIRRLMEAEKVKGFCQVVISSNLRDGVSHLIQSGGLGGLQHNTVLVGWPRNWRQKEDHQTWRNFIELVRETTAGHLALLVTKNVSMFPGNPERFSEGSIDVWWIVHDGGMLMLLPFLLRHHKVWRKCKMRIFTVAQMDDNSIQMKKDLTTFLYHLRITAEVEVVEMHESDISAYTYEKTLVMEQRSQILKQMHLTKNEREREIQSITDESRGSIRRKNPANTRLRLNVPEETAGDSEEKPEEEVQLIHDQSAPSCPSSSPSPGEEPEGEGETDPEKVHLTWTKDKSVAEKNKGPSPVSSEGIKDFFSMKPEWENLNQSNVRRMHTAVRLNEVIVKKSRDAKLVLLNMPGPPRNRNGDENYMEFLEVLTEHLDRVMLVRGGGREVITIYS
# WT yeast gro inh – growth inhibition of WT strain, primary screen, mitochondrial fusion inhibitor project, WT and mutant strains, chemical genetic; mitochondrial fusion phenotypic screen; inhibition, % at 10 µM; hit rate 2.1% among 190,000; AID 1362, 2008; in the data active means inhibition above about 58%; tested in S. cerevisiae
# ROMK mod – ROMK potassium channel modulators, primary screen, cell-based, thallium flux, MLSMR library | Tet-inducible ROMK, thallium flux fluorescence; actives lie on both sides | ATP-sensitive inward rectifier potassium channel 1 (Homo sapiens), P48048 | AID 1918, 2009 | hit rate 2% among 130,000 | B-score at 10 µM;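 active means signal ratio slope over the read window, or its plate-corrected B-score, at least 3 SD from the plate mean, either direction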;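 further: B-score of the F/F0 ratio slope over 7 to 12 s after thallium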
# KCC2 secondary – KCC2 modulators in sodium-free buffer, confirmation, cell-based, HEK293 KCC2, thallium flux, secondary assay | shares compounds with KCC2 mod | FluoZin2 fluorescence; hits give high values | normalised thallium flux (F/F0 slope) at 10 µM | hit rate 15% among 3,700 | AID 1713, 2009;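 active means thallium flux slope above the same plate's solvent-only control mean plus 3 SD; inconclusive means the two replicate wells disagree; inactive means no significant difference from solvent-only control wells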
# KCC2 bumet counter – thallium flux persisting under bumetanide in KCC2 cells, confirmation, counter-screen for KCC2 modulator project, cell-based, HEK293 KCC2, FluoZin2, secondary assay 3 | normalized thallium flux at 10 µM | HEK293-KCC2 + bumetanide/ouabain; hits give high values | shares compounds with KCC2 mod | hit rate 49% among 3,700 | AID 1714, 2009;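 active means thallium entry rate above the same plate's blocked-transporter control wells by more than 3 SD; inconclusive means the two repeat wells disagree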;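 further: raw slope of fluorescence over initial fluorescence between 10 and 20 s after thallium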
# KCC2 sec2 – KCC2 modulators without ouabain present, confirmation, cell-based, HEK293 KCC2, thallium flux, FluoZin2, secondary assay 2. shares compounds with KCC2 mod. thallium flux FluoZin2 fluorescence; actives lie on both sides; F/F0 rise rate, 10–20 s post-thallium. normalized thallium flux at 10 µM. hit rate 23% among 3,700. AID 1715, 2009;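 active means thallium flux slope more than 3 SD above or below the plate's solvent-only control mean, mostly below; inconclusive means the two repeat wells disagreed; inactive means no significant shift from solvent-only controls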;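 further: raw slope with 0.1% DMSO as baseline and bumetanide as block control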
# HEK counter1 – thallium flux modulation in parental HEK cells, confirmation, counter-screen for KCC2 modulator project, cell-based, counterscreen 1; shares compounds with KCC2 mod; HEK293 parental cells, thallium flux FluoZin2, ouabain; baseline-ratio fluorescence slope, 10–20 s after thallium; thallium flux rate (normalised fluorescence) at 10 µM; hit rate 46% among 3,700;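 active means thallium flux rate significantly above the same plate's solvent-only control wells, beyond their mean plus 3 SD; inconclusive means the two replicate wells gave conflicting results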
# KCC2 retest ouab – KCC2 inhibitors and activators, ouabain retest, confirmation, HEK-KCC2 cells; AID 1717, 2009; shares compounds with KCC2 mod; HEK293-KCC2, thallium flux FluoZin2 fluorescence; bidirectional: low = inhibitor, high = activator; raw Tl+ flux slope (below DMSO = inhibition, above = activation) at 10 µM; hit rate 48% among 3,700;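 active means thallium flux slope beyond 3 SD from same-plate DMSO control mean in most replicates, usually higher, sometimes lower; inconclusive means repeat tests gave conflicting results; inactive means no significant difference from controls in most replicates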;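 further: slope of initial-normalized fluorescence between seconds 10 and 20 after thallium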
# HEK counter2 – native HEK Tl+ uptake effects, second counter-screen – HEK cells, counterscreen 2, counter-screen for KCC2 modulator project, confirmation; hit rate 33% among 3,700; thallium flux slope at 10 µM; shares compounds with KCC2 mod; HEK293 parental, thallium flux FluoZin-2 fluorescence slope;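 active means thallium flux slope above the same plate's solvent-control mean plus 3 SD in both duplicate wells; inconclusive means duplicate wells that disagreed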;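 further: run without ouabain in cells lacking the KCC2 cotransporter; slope of fluorescence scaled to its starting value between 10 and 20 s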
# Starred values were filed as active, the others as inactive; ? = inconclusive; / = not tested or not shown.
SMILES,Ins promoter up,Lmaj promast,Insulin prom inh,KCC2 mod,WT yeast gro inh,ROMK mod,KCC2 secondary,KCC2 bumet counter,KCC2 sec2,HEK counter1,KCC2 retest ouab,HEK counter2
OC(COCc1cccs1)CN1CCN(c2ccccc2Cl)CC1 (stereo not given),-0.52,2.4,/,-0.215,-9.3,/,/,/,/,/,/,/
Cc1ccc(CNC(=O)c2cc(COc3c(F)cccc3F)on2)s1,/,-8.0,40.0,/,21.5,0.116,0.00681,0.0064,0.0331,0.00367,0.0149*,0.0109
O=C1CCCC/C1=C\Nc1ccc(O)cc1,/,13.2,-40.9,/,-4.8,/,/,/,/,/,/,/
CCOc1c(Cl)cc(CNc2ccc(N3CCCC3)cc2)cc1OC,0.69,23.9,/,-0.962,17.9,0.374,/,/,/,/,/,/
Cc1cc(OCCN2CCCC2)ccc1[N+](=O)[O-],0.19,2.7,0.0,1.19,-5.0,-0.0712,/,/,/,/,/,/
Cc1cc(C(=O)OCC(=O)Nc2cccc(S(=O)(=O)N(C)C)c2)c2ccccc2n1,/,10.2,-22.2,-2.89*,-5.0,0.0709,0.00886,0.006,0.0295,0.00571*,0.0188,0.00926
Cc1ccc(C)c(NS(=O)(=O)c2ccc3[nH]c(=O)[nH]c3c2)c1,0.24,/,/,0.0795,/,0.00232,/,/,/,/,/,/
COC(=O)c1ccc(CSc2nc3ccccc3c(=O)n2CC(C)C)o1,-0.11,21.5,31.4,7.57*,58.0*,/,0.00737,0.0178*,0.0347,0.017*,?,0.0173*
CCn1c(CNC(=O)c2ccccc2F)nnc1SCC(=O)NC1CCCCC1,0.59,-3.5,/,0.77,-22.9,0.59,/,/,/,/,/,/
N#CCC(=O)NNc1c([N+](=O)[O-])cc(C(F)(F)F)cc1[N+](=O)[O-],-0.41,/,/,0.0228,/,1.77,/,/,/,/,/,/
COc1cccc(-c2nc(NCC3CCCO3)c3ccccc3n2)c1O (stereo not given),/,34.5,-11.7,0.0219,1.4,1.77,/,/,/,/,/,/
CCc1ccc(-n2c(=O)c3ccccc3n(CC(=O)NCc3ccco3)c2=O)cc1,-0.49,-6.8,-78.4,-0.261,-18.6,-0.166,/,/,/,/,/,/
O=C(NCC(c1cccs1)N1CCOCC1)c1ccc(Cl)c([N+](=O)[O-])c1 (stereo not given),-0.31,-2.5,/,0.00659,-8.7,/,/,/,/,/,/,/
C=CCn1c(=S)[nH]c2sccc2c1=O,0.14,-0.5,0.0,7.77*,-7.4,-0.493,0.00678,0.0147*,0.0357,0.0166*,?,0.0192*
Cc1ccc(OCCC(=O)OCC(=O)N2c3ccccc3CC2C)cc1 (stereo not given),1.48,-8.8,/,-5.12*,-0.9,/,0.0077,0.00485,0.0246*,0.00724,0.0168*,0.00959
COc1ccc(NC(=O)CN(C)CC(=O)Nc2ccc(Cl)c(S(=O)(=O)N(C)C)c2)cc1,0.3,-2.5,/,-0.851,-7.4,-0.311,/,/,/,/,/,/

# Screening results: PubChem, several laboratories
